Assay [1] concerns the target Lysosomal acid glucosylceramidase (Homo sapiens) (UniProt P04062). The experiment in a line: Glucocerebrosidase-p2 (AID 348; in the data active = potency below about 10 µM; also: potency is read from the fitted curve at half-maximal effect). The conditions noted are these: purified GBA, blue fluorogenic substrate, 40 min. In short, it runs like this:
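Normal human glucocerebrosidase (0.2 nM) with blue fluorogenic substrate (80 uM final) in citrate/phosphate pH 5.9 with 10mM sodium taurocholate, 0.01% tween-20; 40 min RT, NaOH/glycine stop; fluorescence Ex 365/Em 440; AC50 from a titration from 0.6 nM upwards.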

Assay [2] is described as follows: AP1 Signaling Pathway (AID 357; active = well fitted curve in either direction with a large enough effect, not every such curve was filed as active;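 also: ME-180 reporter cells stimulated with EGF at its EC50 level; % is scaled to controls: 0 for no effect and ±100 for the full control effect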). The note with it: ME-180 AP-1-bla reporter, EGF-induced, beta-lactamase ratio, 5 h; at 7.69 µM (top of the series) unless noted. In short, it runs like this:
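Beta-lactamase reporter under AP-1 response element, ME-180 background. Stimulus: EC50 EGF. Compound exposure 5 h, 37 °C. Detection: CCF4, 2.5 h RT, 460/530 nm. Values: AC50 from titration.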

In assay [3] the target is Cytochrome P450 1A2 (Homo sapiens) (UniProt P05177). Briefly: p450-cyp1a2 (AID 410; calls by dose curve; also: potency is read from the fitted curve at half-maximal effect). The note with it: recombinant CYP1A2, luciferin-ME demethylation, luminescence; series mostly up to 57 µM. In short, it runs like this: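 Read-out is luminescence from luciferin produced by CYP1A2 demethylation of Luciferin-ME (100uM, at Km). Detection reagent stopped the 60 min NADPH-dependent reaction; signals were normalized to 57 uM furafylline.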
Sequence of Cytochrome P450 1A2 (Homo sapiens) (P05177 whole entry, looked up): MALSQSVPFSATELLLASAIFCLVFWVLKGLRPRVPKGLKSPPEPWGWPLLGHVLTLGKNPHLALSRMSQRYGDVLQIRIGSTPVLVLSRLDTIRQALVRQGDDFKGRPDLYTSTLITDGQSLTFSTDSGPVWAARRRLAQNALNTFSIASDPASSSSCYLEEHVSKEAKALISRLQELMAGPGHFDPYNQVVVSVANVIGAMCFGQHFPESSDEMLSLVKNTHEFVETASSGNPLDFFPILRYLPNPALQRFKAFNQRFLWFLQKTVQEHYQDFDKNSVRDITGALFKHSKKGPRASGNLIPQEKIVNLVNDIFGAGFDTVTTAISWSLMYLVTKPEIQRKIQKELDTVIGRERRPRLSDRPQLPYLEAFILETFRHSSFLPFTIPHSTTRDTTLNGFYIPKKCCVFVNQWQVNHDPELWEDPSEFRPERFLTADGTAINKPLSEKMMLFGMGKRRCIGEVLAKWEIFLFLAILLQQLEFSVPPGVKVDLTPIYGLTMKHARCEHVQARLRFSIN

Assay [4] is described as follows: NFAT Signaling Pathway (AID 444; active = well fitted curve in either direction with a large enough effect, not every such curve was filed as active;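 also: carbachol stimulus at about its EC50 of 1 µM final; % is scaled to controls: 0 for no effect and ±100 for the full control effect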). The conditions noted are these: Jurkat NFAT-bla M1, carbachol, beta-lactamase ratio, 5 h; at 7.69 µM (top of the series) unless noted. In short, it runs like this: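 Read-out: CCF4 FRET ratio (460 nm/530 nm) after 1 h RT dye loading, used for %activity and AC50 from titration series. Cells: Jurkat NFAT-β-lactamase/M1 line, treated with compound plus 1 uM carbachol for 5 h, 37 °C.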

A short description of assay [5]: Stat Signaling Pathway (AID 446; active = well fitted curve in either direction with a large enough effect, not every such curve was filed as active;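 also: ME-180 cervical cancer cells given 40 pM IL-6 alongside compound; SIE-controlled beta-lactamase reporter measured as 460/530 nm FRET emission ratio; % is scaled to controls: 0 for no effect and ±100 for the full control effect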). The note with it: ME-180 SIE beta-lactamase reporter, IL-6 stimulated, 5 h; at 7.69 µM (top of the series) unless noted. A digest of the protocol: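 FRET read-out (405 nm excitation, 460/530 nm emission) of a beta-lactamase reporter under a STAT-inducible element in ME-180 cervical carcinoma cells. Cells with compound receive 40 pM IL-6 for 5 h. Values are normalised to AC90 stimulation and AC90 JAK-inhibitor controls.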

For assay [6], the target named is Glucocorticoid receptor (Homo sapiens) (UniProt P04150). The experiment in a line: GR-GFP Redistribution (AID 450;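 active = compounds whose dose series gives a full or clear partial fitted curve of increased nuclear translocation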; also: potency is read from the fitted curve at half-maximal effect). The conditions noted are these: U2OS GR-GFP nuclear translocation, laser cytometry, 2 h.
Sequence of Glucocorticoid receptor (Homo sapiens) (P04150 whole entry, looked up): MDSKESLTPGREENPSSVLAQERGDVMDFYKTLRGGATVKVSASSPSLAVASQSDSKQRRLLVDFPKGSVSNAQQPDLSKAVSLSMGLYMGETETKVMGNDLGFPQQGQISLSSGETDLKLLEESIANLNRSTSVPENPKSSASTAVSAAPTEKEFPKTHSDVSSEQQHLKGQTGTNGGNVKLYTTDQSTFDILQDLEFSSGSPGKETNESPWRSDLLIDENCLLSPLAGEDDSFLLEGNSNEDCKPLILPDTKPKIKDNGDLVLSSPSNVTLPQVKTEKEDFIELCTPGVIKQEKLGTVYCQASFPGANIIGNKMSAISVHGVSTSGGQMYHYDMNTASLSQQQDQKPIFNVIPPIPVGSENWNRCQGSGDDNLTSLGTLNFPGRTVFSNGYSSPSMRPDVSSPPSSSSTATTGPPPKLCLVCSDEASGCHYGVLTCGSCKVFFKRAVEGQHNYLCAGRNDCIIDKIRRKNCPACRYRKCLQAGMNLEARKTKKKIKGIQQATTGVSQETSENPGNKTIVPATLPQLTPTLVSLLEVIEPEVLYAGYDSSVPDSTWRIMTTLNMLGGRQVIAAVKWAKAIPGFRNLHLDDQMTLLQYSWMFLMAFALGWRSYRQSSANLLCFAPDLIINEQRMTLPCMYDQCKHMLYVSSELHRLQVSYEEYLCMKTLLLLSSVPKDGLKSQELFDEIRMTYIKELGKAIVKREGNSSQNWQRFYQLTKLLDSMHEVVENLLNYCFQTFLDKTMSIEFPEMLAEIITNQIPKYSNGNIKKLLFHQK
The target is the same in assay [7]. The experiment in a line: GR-EFC Redistribution (AID 451; calls by dose curve; also: potency is read from the fitted curve at half-maximal effect). The note with it: CHO-K1 GR-EFC translocation, beta-gal luminescence, 2 h. A digest of the protocol:
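Translocation of GR-ED fusion to nuclear EA restores b-gal, read by luminescence after 1 h room-temperature detection. Engineered CHO-K1 biosensor cells, 1,000/well, exposed 2 h at 37 C to titrations up to 46 uM final.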

In assay [8] the target is Mitogen-activated protein kinase 10 (Mus musculus) (UniProt Q61831). The experiment in a line: JNK3 AlphaScreen Assay (AID 530; active = well fitted curve in either direction with a large enough effect, not every such curve was filed as active;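 also: kinase came from lysate of stimulated human HepG2 cells; signal reports phosphorylation of biotinylated GST-cJun 1-79 at Ser73 with 10 µM ATP; % is scaled to controls: 0 for no effect and ±100 for the full control effect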). The note with it: JNK3 lysate, c-Jun phosphorylation; series mostly up to 57.1 µM. A digest of the protocol: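 Kinase buffer: 20 mM Tris-HCl pH 7.6, 10 mM MgCl2, 1 mM DTT, 0.1 mM Na3VO4, 0.01% Tween-20; ATP 10 uM. Substrate biotin-GST-cJun(1-79), enzyme from activated HepG2 lysates. Detection by Ser73 phospho-antibody AlphaScreen.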

For assay [9], the target named is Cytochrome P450 3A4 (Homo sapiens) (UniProt P08684). Briefly: qHTS Assay for Activators of Cytochrome P450 3A4 (AID 885). Also: nearly all actives have a fitted effect of over 65% in size. The note with it: recombinant CYP3A4, Luciferin-PPXE luminescence, 60 min; series mostly up to 57.1 µM. A digest of the protocol: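 Luminescent readout of luciferin formed from 25 uM Luciferin-PPXE (KM level) by 20 nM CYP3A4 in 200 mM KPO4, with 60 min NADPH-driven reaction at room temperature after 10 min compound exposure. Ketoconazole (57 uM) defined 100% inhibition.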
Sequence of Cytochrome P450 3A4 (Homo sapiens) (P08684 whole entry, looked up): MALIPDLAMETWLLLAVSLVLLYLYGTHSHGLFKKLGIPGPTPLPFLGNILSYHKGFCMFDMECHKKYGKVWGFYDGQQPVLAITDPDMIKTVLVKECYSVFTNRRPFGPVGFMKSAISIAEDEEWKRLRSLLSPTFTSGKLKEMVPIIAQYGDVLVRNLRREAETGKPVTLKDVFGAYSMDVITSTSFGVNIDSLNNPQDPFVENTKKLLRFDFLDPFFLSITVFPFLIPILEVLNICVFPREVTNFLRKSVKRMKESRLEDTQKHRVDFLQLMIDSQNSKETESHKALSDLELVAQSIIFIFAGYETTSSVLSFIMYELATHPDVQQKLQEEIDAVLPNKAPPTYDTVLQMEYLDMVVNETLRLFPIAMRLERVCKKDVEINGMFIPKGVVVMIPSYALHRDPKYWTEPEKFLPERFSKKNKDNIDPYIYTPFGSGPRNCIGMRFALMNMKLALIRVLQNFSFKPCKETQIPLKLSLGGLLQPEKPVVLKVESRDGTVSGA
In general terms: qHTS replaces the single test concentration by a dilution series.

Assay [10] has as its target Dual specificity protein kinase CLK4 (Homo sapiens) (UniProt Q9HAZ1). Briefly: qHTS Assay for Inhibitors of CDC-like Kinase 4 (Kinase-Glo Assay) (AID 1770). Also: nearly all actives have a fitted effect of over 65% in size. Also: potency is read from the fitted curve at half-maximal effect. The note with it: recombinant Clk4, Kinase-Glo ATP depletion luminescence; series mostly up to 66.7 µM. In short, it runs like this:
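Recombinant human Clk4 (25 nM) phosphorylated RS repeat peptide (100 uM) with 1 uM ATP in Tris pH 7.5/MgCl2/EGTA/DTT/Triton buffer for 4.5 h at room temperature. Residual ATP was quantified by Kinase-Glo luciferase luminescence.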

For assay [11] the target is unchanged. The experiment in a line: qHTS Assay for Inhibitors of CDC-like Kinase 4 (ADP-FP Assay) (AID 1795). Also: % is scaled to controls: 0 for no effect and ±100 for the full control effect; nearly all actives have a fitted effect of over 60% in size. The note with it: Transcreener ADP fluorescence polarization; series mostly up to 50 µM. In short, it runs like this: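 Recombinant human Clk4 (6.25 nM) phosphorylated RS repeat peptide (100 uM) with 1 uM ATP in Tris pH 7.5/MgCl2/EGTA/DTT/Triton buffer for one hour. ADP was quantified by Transcreener competitive fluorescence polarization against an ADP calibration curve.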

In assay [12] the target is Ubiquitin carboxyl-terminal hydrolase 1 (Homo sapiens) (UniProt O94782). The experiment in a line: Inhibitors of USP1/UAF1: Pilot qHTS (AID 504865).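 Also: rhodamine fluorescence freed from ubiquitin-rhodamine substrate followed over time; top concentration of the series differs between compounds; % is scaled to controls: 0 for no effect and ±100 for the full control effect; nearly all actives have a fitted effect of over 35% in size.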 The note with it: purified USP1/UAF1, Ub-rhodamine cleavage fluorescence; series mostly up to 54.9 µM. A digest of the protocol: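 USP1/UAF1 complex (1nM) preincubated with compound 15 min at room temperature, then Ub-Rho substrate (150nM final) added. Fluorescence read kinetically at 480/540 nm, 6 reads every 60 seconds. Buffer: 50mM HEPES pH 7.8, 0.5mM EDTA, 0.1 mg/ml BSA, 1mM TCEP, 0.01% Tween-20.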
Sequence of Ubiquitin carboxyl-terminal hydrolase 1 (Homo sapiens) (O94782 whole entry, looked up): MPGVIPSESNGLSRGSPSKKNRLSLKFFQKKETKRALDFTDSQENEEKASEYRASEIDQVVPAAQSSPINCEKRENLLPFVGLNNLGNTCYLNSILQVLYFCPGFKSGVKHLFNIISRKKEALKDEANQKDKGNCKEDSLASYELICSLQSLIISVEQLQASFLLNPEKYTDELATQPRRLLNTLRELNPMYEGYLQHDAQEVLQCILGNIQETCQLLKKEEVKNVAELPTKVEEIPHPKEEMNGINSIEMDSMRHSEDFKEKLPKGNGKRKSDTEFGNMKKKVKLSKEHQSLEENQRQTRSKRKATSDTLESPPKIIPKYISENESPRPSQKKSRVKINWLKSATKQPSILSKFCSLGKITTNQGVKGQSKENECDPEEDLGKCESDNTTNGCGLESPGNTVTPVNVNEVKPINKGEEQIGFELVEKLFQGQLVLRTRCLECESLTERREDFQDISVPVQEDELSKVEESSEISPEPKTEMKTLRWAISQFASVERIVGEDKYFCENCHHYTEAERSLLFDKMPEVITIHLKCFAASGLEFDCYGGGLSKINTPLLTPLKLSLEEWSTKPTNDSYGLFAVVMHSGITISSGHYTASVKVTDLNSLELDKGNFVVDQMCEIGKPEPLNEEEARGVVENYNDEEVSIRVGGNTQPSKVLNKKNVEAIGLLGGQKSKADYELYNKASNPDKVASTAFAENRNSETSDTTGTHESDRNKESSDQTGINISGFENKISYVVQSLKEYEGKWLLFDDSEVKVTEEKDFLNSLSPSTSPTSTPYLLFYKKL

Assay [13] is described as follows: Primary qHTS for small molecule stabilizers of the endoplasmic reticulum resident proteome: Secreted ER Calcium Modulated Protein (SERCaMP) assay (AID 1508630). Also: % is scaled to controls: 0 for no effect and ±100 for the full control effect. The note with it: SH-SY5Y GLuc-SERCaMP (Gaussia luciferase released on ER calcium loss) secretion, thapsigargin, luminescence; series mostly up to 38.4 µM. In short, it runs like this:
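The SH-SY5Y reporter protocol was run at 3 concentrations up to 38.3 uM (primary) or 11 concentrations (follow-up): 16 h compound, 100 nM thapsigargin for 4 h, then extracellular luciferase luminescence.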

In assay [14] the target is 3',5'-cyclic-AMP phosphodiesterase 4B (Homo sapiens) (UniProt Q07343). The experiment in a line: qHTS Assay for Inhibitors of PDE-IV (AID 607; active = well fitted activation curve with a large enough effect in the main read-out, with a control signal flat, not every such curve was filed as active; also: % of control where 0% means no effect). The note with it: HEK293 ACTOne CNG channel cells, membrane potential fluorescence; series mostly up to 22.9 µM. A digest of the protocol: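 Cell-based read-out of cAMP via a modified cyclic nucleotide-gated channel and membrane potential dye (535/590 nm) in HEK293 cells expressing PDE4 endogenously. Compounds tested up to 22.9 uM final; 100 uM RO 20-1724 reference.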
Sequence of 3',5'-cyclic-AMP phosphodiesterase 4B (Homo sapiens) (Q07343 whole entry, looked up): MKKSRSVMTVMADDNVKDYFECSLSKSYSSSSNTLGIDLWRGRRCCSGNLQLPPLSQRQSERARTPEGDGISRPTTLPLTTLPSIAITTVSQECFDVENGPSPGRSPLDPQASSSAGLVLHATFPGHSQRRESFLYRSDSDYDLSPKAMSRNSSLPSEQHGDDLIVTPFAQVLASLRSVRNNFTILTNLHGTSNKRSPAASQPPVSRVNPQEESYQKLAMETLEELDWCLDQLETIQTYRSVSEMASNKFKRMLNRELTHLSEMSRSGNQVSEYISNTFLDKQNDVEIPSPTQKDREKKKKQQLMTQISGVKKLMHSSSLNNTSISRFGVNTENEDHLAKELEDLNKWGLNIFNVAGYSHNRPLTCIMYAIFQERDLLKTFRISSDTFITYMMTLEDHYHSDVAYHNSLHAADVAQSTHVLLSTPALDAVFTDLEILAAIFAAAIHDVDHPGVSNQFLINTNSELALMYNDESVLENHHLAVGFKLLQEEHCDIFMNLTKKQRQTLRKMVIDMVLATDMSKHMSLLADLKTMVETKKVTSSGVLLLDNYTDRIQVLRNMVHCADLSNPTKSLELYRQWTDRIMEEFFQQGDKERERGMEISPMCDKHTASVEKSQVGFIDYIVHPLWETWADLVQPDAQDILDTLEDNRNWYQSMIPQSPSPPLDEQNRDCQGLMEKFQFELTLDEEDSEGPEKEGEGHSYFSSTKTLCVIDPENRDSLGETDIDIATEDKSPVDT

Assay [15] deals with Cytochrome P450 2D6 (Homo sapiens) (UniProt P10635). The experiment in a line: qHTS Assay for Inhibitors and Substrates of Cytochrome P450 2D6 (AID 891). Also: potency is read from the fitted curve at half-maximal effect; nearly all actives have a fitted effect of over 60% in size. The note with it: recombinant CYP2D6, luciferin-ME EGE luminescence; series mostly up to 57.1 µM. A digest of the protocol: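 Luminescent read-out of luciferin formed by 5 nM human CYP2D6 demethylating 30 uM Luciferin-ME EGE (Km level) over 60 min at room temperature after NADPH regeneration addition. Data normalized to full inhibition by 1.43 uM quinidine.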

Assay [16] deals with Cytochrome P450 2C9 (Homo sapiens) (UniProt P11712). The experiment in a line: qHTS Assay for Inhibitors and Substrates of Cytochrome P450 2C9 (AID 883). Also: potency is read from the fitted curve at half-maximal effect; nearly all actives have a fitted effect of over 60% in size. The conditions noted are these: recombinant CYP2C9, luciferin-H luminescence, 60 min; series mostly up to 57.1 µM. In short, it runs like this: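 Turnover of Luciferin-H (100uM, KM) by 10nM human CYP2C9 was measured over 60 min at 37C with NADPH regeneration; inhibitors and some substrates reduce luminescence. Data normalized to sulphaphenazole 57uM.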

The target of assay [17] is Cytochrome P450 3A4 (Homo sapiens) (UniProt P08684). The experiment in a line: qHTS Assay for Inhibitors and Substrates of Cytochrome P450 3A4 (AID 884). Also: potency is read from the fitted curve at half-maximal effect; nearly all actives have a fitted effect of over 50% in size. The note with it: recombinant CYP3A4, Luciferin-PPXE luminescence; series mostly up to 57.1 µM. A digest of the protocol:
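Luminescent readout of luciferin produced by CYP3A4 (20 nM) dealkylation of Luciferin-PPXE, 25 uM (its KM). NADPH-driven reaction ran 60 min at RT after 10 min compound preincubation; data scaled to 57 uM ketoconazole as 100% inhibition.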

Assay [18] deals with Cytochrome P450 2C19 (Homo sapiens) (UniProt P33261). The experiment in a line: qHTS Assay for Inhibitors and Substrates of Cytochrome P450 2C19 (AID 899). Also: potency is read from the fitted curve at half-maximal effect; nearly all actives have a fitted effect of over 60% in size. The conditions noted are these: recombinant CYP2C19, luciferin-H EGE luminescence; series mostly up to 57.1 µM. In short, it runs like this:
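Reactions contain 5nM enzyme, 10uM Luciferin-H EGE (KM) and 50mM KPO4; compound preincubates 10 min at 37C, NADPH regeneration starts turnover for 60 min. Luminescence after detection reagent gives activity.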

A short description of assay [19]: qHTS Assay for Identification of Small Molecule Agonists for Hypoxia Response Element Signaling Pathway (AID 914; active = well fitted activation curve with a large enough effect in the signal ratio, with a control signal flat, not every such curve was filed as active; the % refers to the signal ratio; also: % of control where 0% means no effect). The note with it: ME-180 (cervical carcinoma) HRE-bla reporter, beta-lactamase ratio, CoCl2, 17 h; activation: hits give high values. A digest of the protocol:
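Positive modulation of EC50 CoCl2-induced hypoxia response element signaling is measured in ME-180 cells with a beta-lactamase reporter. Compounds are titrated, incubation runs 17 hours, and %Activity derives from the blue/green ratio.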

Values without a mark were called inactive. Records with an inconclusive call do not appear. Calls of active or inactive are those of the source. Unless noted, calls follow the shape of the dose curve; as a rule, active = well fitted curve in the direction sought with a large enough effect; inconclusive = small, poorly fitted or top-dose-only effect, or another doubt; inactive = no such curve, though single readings can be large; an effect the other way counts as inactive or inconclusive.

Sequence of Dual specificity protein kinase CLK4 (Homo sapiens) (Q9HAZ1 whole entry, looked up): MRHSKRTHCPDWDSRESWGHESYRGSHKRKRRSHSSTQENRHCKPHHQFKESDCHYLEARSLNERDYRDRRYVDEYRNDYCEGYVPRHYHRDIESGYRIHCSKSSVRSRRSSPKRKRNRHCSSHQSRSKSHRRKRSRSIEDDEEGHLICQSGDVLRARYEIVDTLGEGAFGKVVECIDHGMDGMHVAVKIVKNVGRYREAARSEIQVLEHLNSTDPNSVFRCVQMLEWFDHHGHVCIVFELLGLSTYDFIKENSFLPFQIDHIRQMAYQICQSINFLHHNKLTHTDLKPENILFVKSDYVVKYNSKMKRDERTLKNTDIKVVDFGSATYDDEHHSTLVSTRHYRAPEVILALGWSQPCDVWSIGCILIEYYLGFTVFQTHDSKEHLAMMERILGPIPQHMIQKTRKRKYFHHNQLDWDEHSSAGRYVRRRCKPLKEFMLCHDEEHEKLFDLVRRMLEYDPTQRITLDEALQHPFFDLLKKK
Sequence of Lysosomal acid glucosylceramidase (Homo sapiens) (P04062 whole entry, looked up): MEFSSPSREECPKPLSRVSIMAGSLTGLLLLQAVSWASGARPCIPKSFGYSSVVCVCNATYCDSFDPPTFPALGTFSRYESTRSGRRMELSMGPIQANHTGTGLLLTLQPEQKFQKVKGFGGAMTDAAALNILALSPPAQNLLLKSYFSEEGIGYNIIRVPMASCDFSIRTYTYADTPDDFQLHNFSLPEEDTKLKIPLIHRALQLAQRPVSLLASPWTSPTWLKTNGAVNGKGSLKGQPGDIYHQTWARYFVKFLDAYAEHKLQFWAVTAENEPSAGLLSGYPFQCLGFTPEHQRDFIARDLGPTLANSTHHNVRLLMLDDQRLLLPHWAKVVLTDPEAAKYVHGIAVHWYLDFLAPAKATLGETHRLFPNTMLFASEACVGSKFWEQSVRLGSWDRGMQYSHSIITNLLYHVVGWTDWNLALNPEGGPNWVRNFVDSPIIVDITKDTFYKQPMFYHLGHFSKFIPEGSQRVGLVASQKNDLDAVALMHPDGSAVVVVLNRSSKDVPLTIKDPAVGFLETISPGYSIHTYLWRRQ
Sequence of Cytochrome P450 2C19 (Homo sapiens) (P33261 whole entry, looked up): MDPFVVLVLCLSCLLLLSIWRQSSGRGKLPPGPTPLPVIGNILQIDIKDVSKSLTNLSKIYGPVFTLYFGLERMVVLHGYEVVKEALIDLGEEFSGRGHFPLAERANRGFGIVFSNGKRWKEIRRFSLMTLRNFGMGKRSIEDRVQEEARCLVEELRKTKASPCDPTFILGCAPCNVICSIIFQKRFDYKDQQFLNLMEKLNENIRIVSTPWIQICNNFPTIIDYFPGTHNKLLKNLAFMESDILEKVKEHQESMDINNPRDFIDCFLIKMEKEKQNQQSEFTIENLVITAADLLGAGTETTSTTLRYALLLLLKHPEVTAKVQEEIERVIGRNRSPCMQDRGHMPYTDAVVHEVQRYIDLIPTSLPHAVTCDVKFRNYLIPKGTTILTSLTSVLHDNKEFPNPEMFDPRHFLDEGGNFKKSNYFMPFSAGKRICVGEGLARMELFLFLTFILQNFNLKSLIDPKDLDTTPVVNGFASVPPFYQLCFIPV

With `COc1ncc2nc(C)c(=O)n(CCc3ccccc3)c2n1`, the Potency is above 11.4 µM in [1], 2 µM (active) in assay [3], above 9.22 µM in [6] and above 46 µM in assay [7]. Also, the activity change, negative = inhibition in assay [2] is -1.51%; in assay [4], -3.03%. In assay [5], the activity, negative = inhibition was -12.2%. The Potency entry in [8], in assay [9], in assay [10], in assay [11] and in [12] was “inactive” in each case. In addition, the outcome in assay [13] was inactive.

Take `CCNc1ncc2nc(-c3cc(F)cc(F)c3)c(=O)n(CCC#N)c2n1`: the Potency was above 11.4 µM in assay [1]; above 9.22 µM in assay [6]; above 46 µM in assay [7]; 0.0631 µM (active) in assay [15]; 31.6 µM (active) in assay [10]. Moreover, the activity change, negative = inhibition in assay [2] was 28.7%; in [4] it was -24.5%. The Potency result in [8], in [14], in assay [11] and in [12] was “inactive” throughout. The result in [13] was inactive.

On to `COc1ccccc1CCn1c(=O)c(-c2cccs2)nc2cncnc21`, for which the Potency was above 11.4 µM in [1]; 2 µM (active) in [3]; above 9.22 µM in [6]; above 46 µM in assay [7]; 2.51 µM (active) in assay [16]; 3.16 µM (active) in assay [17]. The Potency in assay [18] was 2 µM (active). Besides, the activity change, negative = inhibition was -29.2% in assay [2] and -5.89% in [4]. For the same molecule, in assay [5], the activity, negative = inhibition is -0.377%. Moreover, the Potency result in assay [8], in assay [9], in [10], in [11] and in [12] was “inactive” each time. Further, the outcome in assay [13] was inactive.

In the case of `COc1ccccc1CCn1c(=O)c(-c2cccc(Cl)c2)nc2cncnc21`, the Potency was above 11.4 µM in assay [1]; 0.316 µM (active) in [3]; above 9.22 µM in assay [6]; above 46 µM in assay [7]; 6.31 µM (active) in assay [17]; 0.251 µM (active) in assay [18]. Further, the activity change, negative = inhibition was -3.94% in assay [2] and -27.9% in assay [4]. Besides, in assay [5], the activity, negative = inhibition is -13%. Moreover, the Potency entry in assay [8], in assay [9], in assay [10], in assay [11] and in [12] was “inactive” in each case. For the same molecule, the activation in [19] was -1.79%. For the same molecule, the result in [13] was inactive.

For the molecule `Cc1cnc(CNc2ncncc2-c2ccccc2C)cn1`, the Potency in assay [1] was above 11.4 µM; in assay [3], 25.1 µM (active); in assay [6], above 46 µM; in assay [7] it was above 46 µM; in [18] it was 7.94 µM (active). Further, the activity change, negative = inhibition was 3.21% in assay [2] and -3.77% in assay [4]. Also, the activity, negative = inhibition in assay [5] was -10.5%. Besides, the Potency result in assay [8], in assay [14], in assay [9], in assay [10], in assay [11] and in [12] was “inactive” throughout. Besides, the result in assay [13] was inactive.

For `CN1CCN(c2cc(-c3ccccc3Cl)ncn2)CC1`, the Potency in [1] was above 11.4 µM; in [6] it was above 46 µM; in [7] it was above 46 µM. The activity change, negative = inhibition in [2] was -6.42%; in assay [4], 3.06%. Moreover, in assay [5], the activity, negative = inhibition was -1.39%. Besides, the Potency result in [8], in [14], in assay [10], in [11] and in assay [12] was “inactive” each time. For the same molecule, the activation in assay [19] is 18%. Also, the outcome in [13] was inactive.
